Screens: PubChem, several laboratories
This is a sample that favours compounds with a hit; in the whole collection about 2.8% have one here.
MITF TRPM1 HTS: activators of MITF-driven TRPM1 promoter reporter, primary screen, cell-based, SK-MEL-5, luciferase, single point | 0.75% of 300,000 active | activation, % at 12.5 µM | AID 588334, 2011 | SK-MEL-5 TRPM1-promoter luciferase, 24 h; % of positive control, neutral wells = 0;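 active = mean activation of at least 80% with every replicate also reaching 80%; inconclusive = mean reaches 80% but some replicate falls short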;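 note: 0% = neutral control wells and 100% = parthenolide positive control wells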
FXN GAA850 act: FXN promoter activators, primary screen, cell-based, luciferase luminescence, HEK293 lucGAA850; HEK293 lucGAA850 FXN promoter luciferase reporter, 24 h; percent of 10 µM SAHA response; activation, % at 6 µM; 0.56% of 360,000 active;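 active = activation above the average of all compounds screened plus 3 SD, cutoff fixed separately per campaign, cut at about 7.5% in these data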;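 note: 0% = DMSO wells and 100% = 10 µM SAHA wells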
Wnt act: Wnt/beta-catenin pathway activators, primary screen, cell-based, plate reader, single point; Wnt/beta-catenin reporter cell assay, activator; activation, % at 9.35 µM; 1.2% of 300,000 active; AID 743398, 2014; in the data active = activation above about 30%, passing the limit was not always enough; inconclusive = no clear call, values can overlap the other calls;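 note: 0% = neutral control wells and 100% = positive control wells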
esBAF inh: Bmi1 luciferase reporter increase in mESCs, primary screen, esBAF inhibitor project, mouse ES cells, Bmi1 luciferase knock-in, single point | 24 h; 100% = twice the neutral-well signal | reporter increase, % at 12.5 µM | 2% of 350,000 active; in the data active = activation above about 40%; inconclusive = no clear call, values can overlap the other calls;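 note: 0% = median of the plate's neutral control wells and 100% = double that signal; a rise in the Bmi1 reporter signal indicates esBAF inhibition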
esBAF Ring1 qPCR: Ring1 mRNA increase in mouse ESCs, confirmation, esBAF inhibitor project, cell-based, mouse ESC, RT-qPCR, cherry-pick; mouse ESC E14, Ring1 mRNA RT-qPCR fold change; shares compounds with esBAF inh; 550 tested, under 10 active; fold change at 33 µM;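 active = Ring1 gene expression raised more than 2-fold over untreated cells in both replicates at either tested dose; inconclusive = only one replicate above 2-fold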;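 note: Ring1 transcript normalised to actin housekeeping signal by TaqMan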
esBAF Fgf4 qPCR: Fgf4 mRNA decrease in mouse ESCs, confirmation, esBAF inhibitor project, cell-based, mouse ESC, RT-qPCR, cherry-pick. Fgf4 expression fold change at 33 µM. AID 743177, 2013. shares compounds with esBAF inh. 4% of 550 active. mouse ESC E14, Fgf4 mRNA qPCR fold change; stronger effect = lower value;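 active = Fgf4 expression under 0.8 fold of control in both repeat measurements at one or both tested doses; inconclusive = under 0.8 fold in just a single repeat measurement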;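 note: Fgf4 transcript normalised to actin in duplex TaqMan qPCR; cells exposed to compound for 24 h before lysis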
esBAF Bmi1 qPCR: esBAF inhibition via Bmi1 de-repression, confirmation, cell-based, RT-qPCR, mouse ESC, single point, cherry-pick. shares compounds with esBAF inh. mouse ESE14 ES cells, Bmi1 mRNA qPCR fold; stronger effect = higher value. fold change at 33 µM. 550 tested, under 10 active;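 active = Bmi1 expression fold change above 6 at either tested concentration, seen in replicate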
A549 cytotox: A549 cell cytotoxicity, cytotoxicity control, plate reader, single point, cherry-pick; shares compounds with esBAF inh; cell viability change % (negative = cytotoxic), % at 25 µM, hits read low; 550 tested, under 10 active; call rule not given here
HepG2 cytotox SP: HepG2 cell cytotoxicity, cytotoxicity control, plate reader, single point, cherry-pick. 4% of 550 active. shares compounds with esBAF inh. AID 743189, 2013. activity change, negative = inhibition, % at 25 µM. stronger effect = lower value; in the data active = activity change below about -50%
HEK293 cytotox SP: HEK293 cell cytotoxicity, cytotoxicity control, plate reader, single point, cherry-pick | shares compounds with esBAF inh | activity change, negative = inhibition, % at 25 µM, hits read low | 3% of 550 active; in the data active = activity change below about -38%, passing the limit was not always enough
The depositor's hits bear a star; ? = inconclusive; / = no result given.

SMILES	MITF TRPM1 HTS	FXN GAA850 act	Wnt act	esBAF inh	esBAF Ring1 qPCR	esBAF Fgf4 qPCR	esBAF Bmi1 qPCR	A549 cytotox	HepG2 cytotox SP	HEK293 cytotox SP
Cc1noc(C)c1S(=O)(=O)N(C)C[C@@H]1Oc2ccc(NC(=O)Cc3ccccc3)cc2CC(=O)N([C@H](C)CO)C[C@@H]1C	/	/	/	-5.8	/	/	/	/	/	/
COc1cccc(NC(=O)N2CCN(c3cccc(C)c3C)CC2)c1	/	1.0	0.0	72.0*	1.06	1.04	1.24	-3.5	13.5	-4.8
C[C@H]1CN([C@@H](C)CO)C(=O)c2cccc(NC(=O)c3ccncc3)c2O[C@H]1CN(C)C(=O)NC1CCCCC1	/	/	/	3.7	/	/	/	/	/	/
Cc1ccc(NC(=O)CN2C(=O)N/C(=C/c3ccccc3OCc3cccc(C(=O)O)c3)C2=O)cc1	59.2	-0.2	11.3	39.5	1.18	0.838	1.22	-8.0	-0.2	-7.0
COc1ccc(-c2nn(-c3ccccc3)cc2CO)cc1	50.9	3.4	11.6	17.4	/	/	/	/	/	/
COc1ccc(CNc2nc3ccccc3s2)cc1OC	/	1.3	4.3	62.4*	0.989	0.87	1.58	-6.0	-4.9	-11.9
c1ccc(CCNc2nc3ccccc3s2)cc1	/	5.8	/	55.3*	1.15	1.04	1.84	-8.6	-0.8	-23.5
CC(=O)Nc1ccc2nc(SCC(=O)Nc3ccc(N4CCOCC4)c(Cl)c3)sc2c1	/	0.6	?	47.9*	0.766	0.857	1.42	-6.4	-9.9	-6.2
CN(C)Cc1cn(CC[C@@H]2CC[C@H](NS(=O)(=O)c3ccccc3)[C@@H](CO)O2)nn1	/	/	/	-3.6	/	/	/	/	/	/
O=C1c2ccccc2NC(c2ccco2)N1O (configuration not stated)	6.1	-1.1	/	0.8	/	/	/	/	/	/
C=CCNc1nc(-c2ccc(O)c(C(N)=O)c2)cs1	55.2	-0.7	-2.8	59.0*	1.19	1.04	1.33	-7.4	-36.0	-5.9
Cc1noc(C)c1S(=O)(=O)Nc1ccc2c(c1)C(=O)N([C@@H](C)CO)C[C@@H](C)[C@H](CN(C)C(=O)NC(C)C)OCCCC[C@H](C)O2	/	/	/	-1.2	/	/	/	/	/	/
O=c1c2ccccc2oc2cc(-c3ccc4cc[nH]c4c3)ccc12	129.2*	5.5	37.6*	70.5*	1.32	0.921	1.61	-3.0	0.1	8.9
O=C(Nc1nc2ccc(Cl)cc2s1)c1cccc(N2C(=O)CCC2=O)c1	52.4	3.7	?	66.8*	1.67	1.02	1.33	-11.6	11.3	-0.2
O=C(c1cccs1)N(C(=O)c1cccs1)c1ccc(Br)cn1	30.5	2.2	56.3*	65.0*	0.729	0.967	1.59	-9.4	-36.6	-6.2
NC(=O)CCn1c2ccccc2c2ccccc21	2.3	-0.9	-3.5	/	/	/	/	/	/	/
O=C(CCNC(=O)c1ccc(Cl)cc1)Nc1ccc(S(=O)(=O)N2CCOCC2)cc1	-8.9	0.6	-1.9	-6.4	/	/	/	/	/	/
Clc1ccc(-c2cn3cccnc3n2)cc1Cl	59.5	5.5	16.8	73.1*	1.04	1.34	0.922	11.9	-25.0	2.7
Nc1ccc(-c2cnc3ccccc3n2)cc1	/	3.5	?	-64.4	/	/	/	/	/	/
